According to PubChem BioAssay AID2360 (The Scripps Research Institute Molecular Screening Center, 2010):
Screen size: about 1,900 compounds; about 85 (4%) were called active. Not all results are given here. A number with no mark means an inactive call.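 How the source made its calls: active means mean PP5 inhibition over triplicate wells above about 9.5% taken from the earlier PP1 screen (limit read from the data); inactive means the rest.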

target: Serine/threonine-protein phosphatase 5 (Homo sapiens) (UniProt P53041); assay: PP5 phosphatase inhibition by PP1 hits, confirmation, counter-screen for PP1 inhibitor project, biochemical, fluorescence, triplicate (AID 2360); conditions: purified PP5c, OMFP fluorescence; at 6.7 µM; stronger effect = higher value
Sequence (P53041 whole entry, looked up): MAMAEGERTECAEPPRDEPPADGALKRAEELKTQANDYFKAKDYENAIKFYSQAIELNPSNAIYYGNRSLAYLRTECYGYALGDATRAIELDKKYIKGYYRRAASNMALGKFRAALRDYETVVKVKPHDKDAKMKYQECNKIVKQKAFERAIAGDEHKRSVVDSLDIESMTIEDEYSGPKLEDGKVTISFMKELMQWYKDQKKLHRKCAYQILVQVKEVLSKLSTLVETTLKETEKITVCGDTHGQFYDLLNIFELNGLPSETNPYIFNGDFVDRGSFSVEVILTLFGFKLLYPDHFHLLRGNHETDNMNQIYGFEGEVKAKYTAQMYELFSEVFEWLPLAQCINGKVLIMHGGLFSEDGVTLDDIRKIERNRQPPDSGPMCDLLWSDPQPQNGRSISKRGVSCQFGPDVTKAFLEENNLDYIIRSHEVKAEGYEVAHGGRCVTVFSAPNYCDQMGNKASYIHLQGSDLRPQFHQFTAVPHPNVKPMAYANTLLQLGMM

SMILES | inhibition
C#CCOCCOCCOCCNc1nc(N2CCN(C(=O)CCCCCCCCCCNC(=O)Cn3cc(CCCCCN)nn3)CC2)nc(N2CCN(C(=O)CCCCCCCCCCNC(=O)[C@H](CO)n3cc(CCCSC)nn3)CC2)n1 | 0.18%
CCn1c(SCC(=O)Nc2cc(C)ccc2C)nnc1-c1cnccn1 | -3.87%
CCOc1ccc(NC(=O)c2ccc(NC(=O)COC(=O)c3ccc(NC(=O)CC#N)cc3)cc2)cc1 | -3.12%
CC1CCCCN1S(=O)(=O)c1ccc(C(=O)Nc2nnc(-c3cccs3)o2)cc1 (stereo not given) | 1.29%
N=c1n(Cc2ccc(Cl)cc2)c2ccccc2n1CC(O)c1ccco1 (stereo not given) | -3.3%
C/C(=N\c1nc2ccccc2n1C)c1cc(Cl)ccc1O | -5.58%
Cc1nc2c(C(=O)NCc3ccc4c(c3)OCO4)c[nH]n2c(=O)c1Cc1ccccc1F | 0.13%
O=C1C2N=NN(CC(=O)N3N=C(c4cccc5ccccc45)CC3c3ccccc3)C2C(=O)N1c1ccccc1 (stereo not given) | -0.31%
Cc1ccc(C)c(Cn2nnc3c(=O)[nH]c(C(=O)Nc4ccc(F)cc4)nc32)c1 | -0.92%
CCCOc1ccc(C2C(C(=O)c3ccc(C)o3)=C(O)C(=O)N2CCCn2ccnc2)cc1 (stereo not given) | 2.29%
O=C(CSc1nnc(C2CC2)n1Cc1ccccc1)Nc1cccnc1Cl | -2.71%
Cc1ccc(-n2nc3ccc(NC(=O)/C=C/c4ccco4)cc3n2)cc1C | -6.55%
Cc1ccc2nc(N3C(=O)C(O)=C(C(=O)c4ccco4)C3c3cccc(O)c3)sc2c1 (stereo not given) | -0.83%
Cc1cc(N/N=C\c2ccc(Br)cc2)nc(-n2nc(C)cc2C)n1 | -2.43%
COCCCNC(=O)C1CC(=O)N(c2ccc(C)cc2)C1 (stereo not given) | -1.02%
N#Cc1c(-c2ccccc2)nc(SCc2cccc(C(F)(F)F)c2)[nH]c1=O | -1.06%
O=C(N=C1SC2CS(=O)(=O)CC2N1c1cc(Cl)ccc1Cl)C1CC1 (stereo not given) | -3.78%
Cc1cc(Nc2ccccc2)n(C(=O)c2ccc(N)cc2)n1 | 3.89%
COc1ccccc1NC(=O)CSc1nc2sc3c(c2c(=O)n1-c1ccccc1)CCN(C)C3 | -2.95%
CCNS(=O)(=O)c1ccc(NC(=O)Nc2cccc(C(F)(F)F)c2)cc1 | 7.24%
C/C(CC(O)(/C=N/O)c1ccccc1)=N\O (stereo not given) | -4.09%
CN(C(=O)CN(CCO)CC(=O)N(C)C(C)(C)Cc1ccccc1)C(C)(C)Cc1ccccc1 | -8.53%
C=CCN(CC=C)S(=O)(=O)c1ccc(C(=O)Nc2nc3c(s2)CCc2ccccc2-3)cc1 | -1.58%

SMILES | inhibition
Cc1ccc(-c2cc(C(=O)N/N=C/C=C/c3ccco3)c3ccccc3n2)cc1C | 2.19%
Oc1c(CN2CCN(c3ccc(F)cc3)CC2)cc(Cl)c2cccnc12 | 2.27%
CCOc1ccc(/C=C/C(=O)OCC(=O)c2ccccc2OC)cc1OC | -0.62%
COc1cc(C2C(C(=O)c3ccc(C)o3)=C(O)C(=O)N2CCc2ccccc2)ccc1O (stereo not given) | 1.74%
Cc1cc(N2C(=O)C(O)=C(C(=O)c3ccc(C)o3)C2c2ccc(OCc3ccccc3)cc2)no1 (stereo not given) | -0.28%
Cc1ccc(N2C(=O)C3N=NN(CC(=O)N4N=C(c5cccc6ccccc56)CC4c4ccccc4)C3C2=O)cc1 (stereo not given) | -0.1%
O=C(COC(=O)c1ccc(Oc2ccccc2)cc1)Nc1nnc(-c2ccccc2)o1 | -5.1%
OCCCN1c2ccccc2Nc2nnc(-c3ccccc3)cc21 | 4.57%
Cc1cc(-c2csc(N)n2)c(C)n1-c1ccccc1 | -5.26%
CCCc1ccc(OCC(=O)NNC(=S)NC(=O)c2ccco2)cc1 | -5.19%
Cc1ccc(CSCC2Nc3ccc(C(=O)N4CCN(c5ccc(F)cc5)CC4)cc3NC2=O)cc1 (stereo not given) | -0.12%
c1ccc(-c2nccc(-c3ccc(-n4cnc5ccccc54)cc3)n2)nc1 | 3.84%
Cc1ccc(S(=O)(=O)N2[C@@H](c3cccc(Cl)c3)C(C(=O)O)=CC[C@H]2c2ccc(Cl)c(Cl)c2)cc1 | 2.51%
COc1ccccc1/C=N\Nc1cc(C)nc(-n2nc(C)cc2C)n1 | -0.35%
COCCN(CCOC)S(=O)(=O)c1ccc(C(=O)Nc2nc3c(s2)CCc2ccccc2-3)cc1 | -4.16%
COc1ccc(C2C(C(C)=O)=C(O)C(=O)N2CCc2c[nH]c3ccccc23)cc1 (stereo not given) | 1.2%
CSc1ccc(/C=N\NC(=O)COc2ccc(Cl)cc2Br)cc1 | -2.43%
Clc1ccc(-n2nnnc2-c2cnc(-c3ccccn3)nc2-c2cccs2)cc1 | -0.17%
Cc1ccc2cc(CCNC(=O)c3c(-c4ccccc4Cl)noc3C)c(=O)[nH]c2c1 | -2.45%
Cc1ccc(-c2cc(C(=O)Nc3nn[nH]n3)c3ccccc3n2)c(C)c1 | -5.88%
CC(C)(C)Nc1nc(-c2ccccn2)nc2ccccc12 | -4.55%
COc1ccc(NC(=O)C2C3CCC(O3)C2C(=O)O)cc1OC (stereo not given) | 39.5% (active)
NC(N)=N/N=C/c1ccc(OCc2ccc(Cl)cc2Cl)cc1 | -2.25%

SMILES | inhibition
O=C(Nc1ccc(S(=O)(=O)Nc2nccs2)cc1)c1cc(-c2ccncc2)nc2ccccc12 | 0.33%
Cc1ccc(NS(=O)(=O)c2ccc(N/N=C/c3ccccc3OCC(=O)O)c([N+](=O)[O-])c2)c(C)c1 | 3.83%
Oc1ccc(C2Nc3cccc4cccc(c34)N2)cc1 | 8.12%
C#CCOCCOCCOCCNc1nc(N2CCN(C(=O)CCCCCCCCCCNC(=O)[C@H](CCCCN)n3cc(C)nn3)CC2)nc(N2CCN(C(=O)CCCCCCCCCCNC(=O)[C@H](CO)n3cc(CCCSC)nn3)CC2)n1 | -2.42%
Cc1cccc(OCC(O)Cn2c(=N)n(CCN3CCOCC3)c3ccccc32)c1 (stereo not given) | 0.64%
COc1cnc(-c2ccccn2)nc1Oc1ccc(C(C)(C)C)cc1 | 1.77%
O=C(/C=C/c1ccc(F)cc1)NC(=S)NNC(=O)c1cccnc1 | -1.96%
CN1CCN(CCCNC(=O)c2ccc(/C=C3\Oc4ccccc4N(Cc4ccc(Cl)cc4)C3=O)cc2)CC1 | 0.17%
CCCCCCCCCCOC(=O)Cn1c(COc2ccc(C)cc2)[n+](C)c2ccccc21 | 1.37%
C=CCn1c(=NC(=O)c2ccc(S(=O)(=O)N3CCCC3)cc2)sc2cc(NC(C)=O)ccc21 | -0.04%
O=[N+]([O-])/C=C/c1ccc2c(ccn2Cc2ccccc2)c1 | -1.11%
O=C(Nc1nnc(-c2ccccc2)o1)c1cc(-c2cccs2)nc2ccccc12 | -6.61%
COc1cccc(/C=N/NC(=O)c2[nH]nc3c2CCc2ccccc2-3)c1O | -2.54%
C=CCn1c(=S)[nH]c2scc(-c3ccco3)c2c1=O | 1.52%
O=C(Nc1cccc(-c2nc3ccccc3[nH]2)c1)c1ccc(C(=O)Nc2cccc(-c3nc4ccccc4[nH]3)c2)cc1 | -2.5%
CCCCCCCCCCOC(=O)Cn1c(COc2cccc(OC)c2)[n+](C)c2ccccc21 | 3.6%
Oc1c(C(c2ccccn2)N2CCOCC2)ccc2cccnc12 (stereo not given) | -0.03%
Cc1ccc(Nc2nc(CSc3nnnn3-c3ccccc3)cc(=O)[nH]2)cc1 | -0.66%
Cc1ccc(-c2nn(-c3ccccc3)cc2/C=C2\SC(=S)N(CCCCCC(=O)O)C2=O)o1 | 1.44%
Nc1ccc2nc3c(=O)[nH]c(=S)[nH]c3nc2c1 | 15% (active)
Cc1ccc(Cn2nnc3c(=O)[nH]c(C4CCN(S(=O)(=O)/C=C/c5ccccc5)CC4)nc32)cc1 | 2.46%
CC(C)OC(=O)c1cc(NC(=O)C2C3CCC(O3)C2C(=O)O)cc(C(=O)OC(C)C)c1 (stereo not given) | 9.52%
OCCNc1nc(Nc2ccc(Cl)c(Cl)c2)nc2ccccc12 | 6.65%

SMILES | inhibition
COC(=O)Cc1cc(=O)n(-c2nc3ccccc3s2)[nH]1 | 0.87%
CCCCn1c(SCc2ncc(-c3ccccc3)o2)nc2cc(S(N)(=O)=O)ccc21 | -3.7%
COc1ccc(-c2nn(-c3ccccc3)cc2/C=C2/SC(=S)N(CCCC(=O)O)C2=O)c(C)c1 | -0.32%
Oc1c(Cl)cc(Cl)c(Cl)c1Cc1c(O)c(Cl)cc(Cl)c1Cl | -0.37%
Cc1ccccc1S(=O)(=O)N1[C@@H](c2cccc(Cl)c2)C(C(=O)O)=CC[C@H]1c1ccc(Cl)cc1 | 1.77%
C#CCOCCOCCOCCNc1nc(N2CCN(C(=O)CCCCCCCCCCNC(=O)[C@H]([C@@H](C)CC)n3cc(CCCCN=C(N)N)nn3)CC2)nc(N2CCN(C(=O)CCCCCCCCCCNC(=O)[C@H](CO)n3cc(CCCSC)nn3)CC2)n1 | 4.44%
CS(=O)(=O)c1ccc2c(c1)SC1=NC(=O)/C(=C/c3ccco3)C(=N)N12 | -6.01%
CN(C(=O)COC(=O)c1cc(-c2ccco2)nc2ccccc12)C1CCS(=O)(=O)C1 (stereo not given) | -3.35%
CCC(=C/c1sc2ccc3ccccc3c2[n+]1C)/C=C1\Sc2ccc3ccccc3c2N1C | 0.84%
O=C(N/N=C/c1cc([N+](=O)[O-])ccc1O)/C(=C\c1cccs1)NC(=O)c1ccccc1 | -3.51%
Cc1ccc(OCC(=O)Nc2ccc(-c3nnc(-c4ccco4)o3)cc2)cc1 | -4.22%
C=C1c2c(Cl)ccc(O)c2C(O)=C2C(=O)[C@]3(O)C(O)=C(C(N)=O)C(=O)[C@@H](N(C)C)[C@@H]3[C@@H](O)C12 (stereo not given in full) | 2.9%
Cc1nc(/N=C(\N)NC(=O)NC2CCCCC2)nc2ccccc12 | -1.97%
Clc1ccc2c(c1)C1=C(C(c3ccncc3)O2)C(c2ccc(Br)cc2)n2ncnc2N1 (stereo not given) | 2.48%
Cc1ccc(NC(=O)COc2ccc(/C=C3/NC(=O)NC3=O)cc2)cc1 | -6.15%
O=[N+]([O-])c1ccccc1/C=N/n1c(COc2ccccc2)n[nH]c1=S | -5.54%
CC(=O)c1ccc(N2CCN(S(=O)(=O)c3ccc4c(c3)CC(=O)N4C)CC2)cc1 | 2.4%
COc1ccc(-c2nn(-c3ccccc3)cc2/C=C\C(=O)Nc2ccc(C(=O)O)cc2)cc1 | 5.85%
O=C(Nc1nc(-c2ccco2)c(-c2ccco2)s1)c1ccco1 | 0.46%
O=C1c2cccc(OCC(=O)N3N=C(c4cccs4)CC3c3ccc(F)cc3)c2CCN1Cc1ccccc1 (stereo not given) | -2.07%
O=C1C(=O)N(CC2COc3ccccc3O2)c2ccccc21 (stereo not given) | -2.89%
